Results filed as inconclusive are left out. Where a call stands in place of a potency, no number is given. Unmarked numbers belong to inactive results. Calls of active or inactive are those of the source. Calls come from the whole dose curve; as a rule, active = well fitted curve in the direction sought with a large enough effect; inconclusive = small, poorly fitted or top-dose-only effect, or another doubt; inactive = no such curve, though single readings can be large; an effect the other way counts as inactive or inconclusive.
How the values were obtained:
[1] = molecular target: ATP-dependent 6-phosphofructokinase (Trypanosoma brucei brucei) (UniProt O15648); assay: qHTS Assay to Find Inhibitors of T. brucei phosphofructokinase: hit validation (AID 492961);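 note: luminescence reports ADP formed as PFK phosphorylates fructose-6-phosphate with ATP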
Sequence of ATP-dependent 6-phosphofructokinase (Trypanosoma brucei brucei) (O15648 whole entry, looked up): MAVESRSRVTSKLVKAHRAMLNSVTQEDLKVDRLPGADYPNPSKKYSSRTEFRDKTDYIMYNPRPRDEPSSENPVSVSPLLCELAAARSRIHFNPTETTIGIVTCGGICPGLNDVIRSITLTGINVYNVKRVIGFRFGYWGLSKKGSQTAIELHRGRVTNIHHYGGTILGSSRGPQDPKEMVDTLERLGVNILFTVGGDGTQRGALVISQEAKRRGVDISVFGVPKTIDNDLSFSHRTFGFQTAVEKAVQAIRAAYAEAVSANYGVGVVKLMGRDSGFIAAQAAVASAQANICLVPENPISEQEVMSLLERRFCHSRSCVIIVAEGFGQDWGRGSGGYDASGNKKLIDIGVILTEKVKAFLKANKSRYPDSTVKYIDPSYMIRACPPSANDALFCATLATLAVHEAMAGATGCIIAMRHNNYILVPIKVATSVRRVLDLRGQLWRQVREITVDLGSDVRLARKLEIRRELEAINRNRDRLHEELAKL
Summary of the method: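 Measures ADP output of PFK (1.25 nM) at 0.1 mM ATP, 0.5 mM F6P, pH 8.0 TEA buffer with 5 mM MgCl2. No-enzyme wells define full inhibition; uninhibited enzyme wells define zero.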

[2] = molecular target: Ubiquitin carboxyl-terminal hydrolase 1 (Homo sapiens) (UniProt O94782); assay: Inhibitors of USP1/UAF1: Pilot qHTS (AID 504865);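 note: rhodamine fluorescence freed from ubiquitin-rhodamine substrate followed over time; top concentration of the series differs between compounds; nearly all actives have a fitted effect of over 35% in size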
Sequence of Ubiquitin carboxyl-terminal hydrolase 1 (Homo sapiens) (O94782 whole entry, looked up): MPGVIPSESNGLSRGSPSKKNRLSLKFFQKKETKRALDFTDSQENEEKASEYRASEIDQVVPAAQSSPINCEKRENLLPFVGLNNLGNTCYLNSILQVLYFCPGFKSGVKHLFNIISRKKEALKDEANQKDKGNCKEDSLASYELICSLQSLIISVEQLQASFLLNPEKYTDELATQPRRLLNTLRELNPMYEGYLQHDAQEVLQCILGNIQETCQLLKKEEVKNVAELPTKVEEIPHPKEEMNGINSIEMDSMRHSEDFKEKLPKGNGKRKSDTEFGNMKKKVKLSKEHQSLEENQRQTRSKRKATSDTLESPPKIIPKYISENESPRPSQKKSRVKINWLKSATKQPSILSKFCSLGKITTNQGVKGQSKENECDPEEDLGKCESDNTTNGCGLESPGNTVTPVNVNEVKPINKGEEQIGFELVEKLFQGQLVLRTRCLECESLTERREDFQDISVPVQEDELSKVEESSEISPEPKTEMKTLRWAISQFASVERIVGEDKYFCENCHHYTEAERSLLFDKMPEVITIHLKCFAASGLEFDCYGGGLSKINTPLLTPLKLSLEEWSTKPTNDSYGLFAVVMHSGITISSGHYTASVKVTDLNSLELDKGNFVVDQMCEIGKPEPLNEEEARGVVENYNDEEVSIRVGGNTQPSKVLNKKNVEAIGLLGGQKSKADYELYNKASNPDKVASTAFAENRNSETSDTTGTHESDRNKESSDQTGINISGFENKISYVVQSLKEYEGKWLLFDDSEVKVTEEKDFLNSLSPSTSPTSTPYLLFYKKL
Summary of the method: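 In 50mM HEPES pH 7.8 containing 0.5mM EDTA, 1mM TCEP, 0.1 mg/ml BSA and 0.01% Tween-20, 1nM USP1/UAF1 is exposed to compound for 15 min, then Ub-Rho (150nM final) is added and fluorescence is read over time.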

[3] = molecular target: Luciferin 4-monooxygenase (Photinus pyralis) (UniProt P08659); assay: Biochemical firefly luciferase enzyme assay for NPC (AID 624030);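 note: purified P. pyralis luciferase at 10 nM with luciferin and ATP substrate; nearly all actives have a fitted effect of over 70% in size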
Sequence of Luciferin 4-monooxygenase (Photinus pyralis) (P08659 whole entry, looked up): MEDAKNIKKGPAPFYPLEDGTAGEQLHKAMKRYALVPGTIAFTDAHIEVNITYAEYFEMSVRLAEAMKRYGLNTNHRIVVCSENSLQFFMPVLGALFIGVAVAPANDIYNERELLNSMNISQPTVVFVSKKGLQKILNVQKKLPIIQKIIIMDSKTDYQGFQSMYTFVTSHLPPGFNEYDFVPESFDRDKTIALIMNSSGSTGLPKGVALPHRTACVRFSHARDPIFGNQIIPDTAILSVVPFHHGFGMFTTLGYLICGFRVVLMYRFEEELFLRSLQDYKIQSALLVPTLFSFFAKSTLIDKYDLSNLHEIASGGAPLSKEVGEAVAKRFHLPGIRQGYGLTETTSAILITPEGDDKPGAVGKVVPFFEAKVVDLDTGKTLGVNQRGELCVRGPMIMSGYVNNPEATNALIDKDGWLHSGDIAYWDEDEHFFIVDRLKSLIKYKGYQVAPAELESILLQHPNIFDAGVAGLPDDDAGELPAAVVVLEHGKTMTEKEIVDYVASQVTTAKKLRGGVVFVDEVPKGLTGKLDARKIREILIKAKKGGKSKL
Summary of the method: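 Direct inhibition of firefly luciferase enzyme (10 nM final, 50 mM Tris Acetate) assessed by luminescence within 5 minutes. Percent activity scaled between DMSO and PTC124 positive control, with concentration-effect curves classified by fit quality and response.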

[4] = S16 Schwann cell viability assay (CellTiter-Glo assay) (AID 624031);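 note: native untransfected S16 rat Schwann cells; nearly all actives have a fitted effect of over 70% in size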
Summary of the method: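 Counter-screen for cytotoxicity: parental S16 rat Schwann cells lacking the PMP22 reporters, treated 24 h with compound, viability from cellular ATP by CellTiter-Glo luminescence, normalized to DMSO (0%) and no-cell wells.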

[5] = S16 Schwann cell PMP22 intronic element firefly luciferase assay (AID 624032); note: potency is the fitted concentration of half-maximal effect; nearly all actives have a fitted effect of over 30% in size
Summary of the method: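 Luciferase reporter of PMP22 intronic-element expression in stably transfected S16 rat Schwann cells, read by ONE-Glo luminescence after 24 h compound exposure at 37 C. Activity scaled between DMSO (0%) and positive-control PTC124; concentration-effect curves quality-classified.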

[6] = qHTS profiling for inhibitors of Plasmodium falciparum proliferation (AID 504749); note: nearly all actives have a fitted effect of over 60% in size; conditions: P. falciparum in erythrocytes, SYBR Green DNA, 72 h, at 28.7 µM (top of the series)
Summary of the method: (§1)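 In a 72 h erythrocytic culture (37 C, humidified, 5% CO2) at 2.5% hematocrit and 0.3% starting parasitemia, compounds were tested; SYBR Green I in detergent lysis buffer stained parasite DNA overnight.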

3D7 = assay: as above; conditions: P. falciparum in erythrocytes, SYBR Green DNA, 72 h; series mostly up to 28.7 µM
Summary of the method: as §1

7G8 = assay: as above; conditions: P. falciparum in erythrocytes, SYBR Green DNA, 72 h; series mostly up to 28.7 µM
Summary of the method: as §1

AA1029 = assay: as above; conditions: P. falciparum in erythrocytes, SYBR Green DNA, 72 h; series mostly up to 28.7 µM
Summary of the method: as §1

AS120 = assay: as above; conditions: P. falciparum in erythrocytes, SYBR Green DNA, 72 h; series mostly up to 28.7 µM
Summary of the method: as §1

ATS189 = assay: as above; conditions: P. falciparum in erythrocytes, SYBR Green DNA, 72 h; series mostly up to 28.7 µM
Summary of the method: as §1

ATS95 = assay: as above; conditions: P. falciparum in erythrocytes, SYBR Green DNA, 72 h; series mostly up to 28.7 µM
Summary of the method: as §1

C2A = assay: as above; conditions: P. falciparum in erythrocytes, SYBR Green DNA, 72 h; series mostly up to 28.7 µM
Summary of the method: as §1

CP185 = assay: as above; conditions: P. falciparum in erythrocytes, SYBR Green DNA, 72 h; series mostly up to 28.7 µM
Summary of the method: as §1

CP191 = assay: as above; conditions: P. falciparum in erythrocytes, SYBR Green DNA, 72 h; series mostly up to 28.7 µM
Summary of the method: as §1

CP192 = assay: as above; conditions: P. falciparum in erythrocytes, SYBR Green DNA, 72 h; series mostly up to 28.7 µM
Summary of the method: as §1

CP194 = assay: as above; conditions: P. falciparum in erythrocytes, SYBR Green DNA, 72 h; series mostly up to 28.7 µM
Summary of the method: as §1

CP201 = assay: as above; conditions: P. falciparum in erythrocytes, SYBR Green DNA, 72 h; series mostly up to 28.7 µM
Summary of the method: as §1

CP203 = assay: as above; conditions: P. falciparum in erythrocytes, SYBR Green DNA, 72 h; series mostly up to 28.7 µM
Summary of the method: as §1

CP211 = assay: as above; conditions: P. falciparum in erythrocytes, SYBR Green DNA, 72 h; series mostly up to 28.7 µM
Summary of the method: as §1

CP215 = assay: as above; conditions: P. falciparum in erythrocytes, SYBR Green DNA, 72 h; series mostly up to 28.7 µM
Summary of the method: as §1

CP217 = assay: as above; conditions: P. falciparum in erythrocytes, SYBR Green DNA, 72 h; series mostly up to 28.7 µM
Summary of the method: as §1

CP237 = assay: as above; conditions: P. falciparum in erythrocytes, SYBR Green DNA, 72 h; series mostly up to 28.7 µM
Summary of the method: as §1

CP238 = assay: as above; conditions: P. falciparum in erythrocytes, SYBR Green DNA, 72 h; series mostly up to 28.7 µM
Summary of the method: as §1

CP247 = assay: as above; conditions: P. falciparum in erythrocytes, SYBR Green DNA, 72 h; series mostly up to 28.7 µM
Summary of the method: as §1

CP250 = assay: as above; conditions: P. falciparum in erythrocytes, SYBR Green DNA, 72 h; series mostly up to 28.7 µM
Summary of the method: as §1

CP252 = assay: as above; conditions: P. falciparum in erythrocytes, SYBR Green DNA, 72 h; series mostly up to 28.7 µM
Summary of the method: as §1

CP256 = assay: as above; conditions: P. falciparum in erythrocytes, SYBR Green DNA, 72 h; series mostly up to 28.7 µM
Summary of the method: as §1

CP260 = assay: as above; conditions: P. falciparum in erythrocytes, SYBR Green DNA, 72 h; series mostly up to 28.7 µM
Summary of the method: as §1

CP262 = assay: as above; conditions: P. falciparum in erythrocytes, SYBR Green DNA, 72 h; series mostly up to 28.7 µM
Summary of the method: as §1

CP265 = assay: as above; conditions: P. falciparum in erythrocytes, SYBR Green DNA, 72 h; series mostly up to 28.7 µM
Summary of the method: as §1

CP266 = assay: as above; conditions: P. falciparum in erythrocytes, SYBR Green DNA, 72 h; series mostly up to 28.7 µM
Summary of the method: as §1

For `O=c1[nH]c(=O)n(C2C[C@H](O)[C@@H](CO)O2)cc1C(F)(F)F` (stereo partly drawn), the Potency [1] was “inactive”, the Potency [2] was “inactive” and the Potency [3] was “inactive”. The Potency [4] was “inactive”, the Potency [5] was 510 nM (active) and the activity, negative = inhibition ([6]; parasite line A) was -3.45%. The activity, negative = inhibition ([6]; parasite line B) was -4.14%, the Potency (3D7) was “inactive” and the Potency (7G8) was “inactive”. The Potency (AA1029) was “inactive”, the Potency (AS120) was “inactive” and the Potency (ATS189) was “inactive”. The Potency (ATS95) was “inactive”, the Potency (C2A) was “inactive” and the Potency (CP185) was “inactive”. For the same compound, the Potency (CP191) was “inactive”, the Potency (CP192) was “inactive” and the Potency (CP194) was “inactive”. For the same compound, the Potency (CP201) was “inactive”, the Potency (CP203) was “inactive” and the Potency (CP211) was “inactive”. For the same compound, the Potency (CP215) was “inactive”, the Potency (CP217) was “inactive” and the Potency (CP237) was “inactive”. For the same compound, the Potency (CP238) was “inactive”, the Potency (CP247) was “inactive” and the Potency (CP250) was “inactive”. For the same compound, the Potency (CP252) was “inactive”, the Potency (CP256) was “inactive” and the Potency (CP260) was “inactive”. The Potency (CP262) was “inactive”, the Potency (CP265) was “inactive” and the Potency (CP266) was “inactive”.
